From PubChem BioAssay AID1159580 (chemical genetic matrix, 2015)
Several values for one entry are separate records, joined by “and”; a condition that tells them apart may be missing. Equal values may be shown once. The campaign covered roughly 5,500 compounds. About 2,000 (36%) were called active. About 18% were inconclusive and are not listed. Rule as the data show it: active = normalized growth mostly below about 0.91 (no sharp cut-off); inconclusive = no clear call, values can overlap the other calls; inactive = mostly above about 0.92. Some of the results follow.

Assay: chemical genetic growth profiling, strain panel (AID 1159580);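 also: tested at 20 µM; growth read once vehicle control cultures reached saturation at 30 °C; 1 = growth at the plate median or of vehicle wells; lower values mean less growth of the strain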
Conditions: S. cerevisiae deletion strains, growth OD

Measured: normalized growth

Nc1ncnc2c1ncn2[C@@H]1O[C@H](CO)[C@@H](O)[C@@H]1O
inactive: locus YAL013W, strain DEP1, active compounds read low 1.01 | locus YAL021C, strain ccr4, active compounds read low 1 | locus YAL026C, strain drs2, active compounds read low 1.01 | locus YAL030W, strain snc1, active compounds read low 1.01 | locus YBL061C, strain skt5, active compounds read low 1.01 | locus YBR009C, strain hhf1, active compounds read low 1.01 | locus YBR021W, strain FUR4, active compounds read low 1 | locus YBR023C, strain chs3, active compounds read low 1.01 | locus YBR171W, strain sec66, active compounds read low 1.02 | locus YBR229C, strain ROT2, active compounds read low 1.01 | locus YBR231C, strain swc5, active compounds read low 0.997 | locus YBR279W, strain paf1, active compounds read low 1.01 | locus YCL011C, strain gbp2, active compounds read low 1.01 | locus YCL016C, strain dcc1, active compounds read low 1 | locus YCL029C, strain bik1, active compounds read low 1.05 | locus YCL061C, strain MRC1, active compounds read low 1.01 | locus YCL069W, strain vba3, active compounds read low 1.02 | locus YCR088W, strain abp1, active compounds read low 1.01 | locus YDL005C, strain med2, active compounds read low 1.02 | locus YDL035C, strain GPR1, active compounds read low 1.01 | locus YDL040C, strain nat1, active compounds read low 1.01 | locus YDL074C, strain BRE1, active compounds read low 1.01 | locus YDL101C, strain DUN1, active compounds read low 1.01 | locus YDL134C, strain PPH21, active compounds read low 1.01 | locus YDL185W, strain tfp1, active compounds read low 1.02 | locus YDL192W, strain arf1, active compounds read low 1.03 | locus YDR001C, strain nth1, active compounds read low 1.01 | locus YDR069C, strain doa4, active compounds read low 1.01 | locus YDR101C, strain arx1, active compounds read low 1.03 | locus YDR137W, strain rgp1, active compounds read low 1.03 | locus YDR150W, strain NUM1, active compounds read low 1.01 | locus YDR159W, strain sac3, active compounds read low 1.01 | locus YDR162C, strain NBP2, active compounds read low 1.01 | locus YDR195W, strain ref2 1.02 | locus YDR297W, strain sur2, active compounds read low 1.01 | locus YDR318W, strain mcm21, active compounds read low 1.04 | locus YDR334W, strain swr1, active compounds read low 1.01 | locus YDR335W, strain msn5, active compounds read low 1 | locus YDR388W, active compounds read low 1.02 | locus YDR392W, strain spt3, active compounds read low 0.986 | locus YDR502C, strain sam2, active compounds read low 1.03 | locus YEL003W, strain gim4, active compounds read low 1.02 | locus YEL037C, strain rad23, active compounds read low 1.01 | locus YEL061C, strain CIN8 (second series), active compounds read low 1.02 | locus YEL061C, strain CIN8, active compounds read low 1.01 | locus YER015W, strain faa2, active compounds read low 1.01 | locus YER016W, strain bim1, active compounds read low 1.01 | locus YER110C, active compounds read low 1.04 | locus YER111C, strain swi4, active compounds read low 1.01 | locus YER155C, strain BEM2 (second series), active compounds read low 1.02 | locus YER155C, strain BEM2, active compounds read low 1 | locus YER167W, strain BCK2, active compounds read low 1.01 | locus YFR010W, strain ubp6, active compounds read low 1.02 | locus YGL078C, strain dbp3, active compounds read low 1.02 | locus YGL086W, strain mad1, active compounds read low 1.01 | locus YGL167C, strain pmr1, active compounds read low 1.02 | locus YGL173C, strain kem1, active compounds read low 1.01 | locus YGL227W, strain vid30, active compounds read low 1.01 | locus YGL240W, strain doc1, active compounds read low 1.02 | locus YGL248W, strain PDE1, active compounds read low 1.01 | locus YGL253W, strain hxk2, active compounds read low 1.02 | locus YGR078C, strain PAC10, active compounds read low 1.01 | locus YGR135W, strain pre9, active compounds read low 1.03 | locus YGR229C, strain SMI1, active compounds read low 1.01 | locus YGR252W, strain gcn5, active compounds read low 1.06 | locus YHR013C, strain ard1, active compounds read low 1.03 | locus YHR027C, strain rpn1, active compounds read low 1.01 | locus YHR030C, strain SLT2, active compounds read low 1.01 and 0.991 | locus YHR079C, strain IRE1 (second series), active compounds read low 1.02 | locus YHR079C, strain IRE1, active compounds read low 0.995 | locus YHR094C, strain hxt1, active compounds read low 1.02 | locus YHR129C, strain ARP1, active compounds read low 1 | locus YHR142W, strain chs7, active compounds read low 1.03 | locus YHR200W, strain rpn10, active compounds read low 1.03 | locus YIL066C, strain RNR3, active compounds read low 1.01 | locus YIL073C, strain SPO22, active compounds read low 1.08 | locus YIL125W, strain kgd1, active compounds read low 1.02 | locus YIR030C, strain dcg1, active compounds read low 1.03 | locus YJL092W, strain hpr5, active compounds read low 1.01 | locus YJL095W, strain BCK1 (second series), active compounds read low 1.01 | locus YJL095W, strain BCK1, active compounds read low 1.03 and 0.999 | locus YJL115W, strain asf1, active compounds read low 1.01 | locus YJL129C, strain trk1, active compounds read low 1.01 | locus YJL134W, strain LCB3, active compounds read low 1.01 | locus YJL154C, strain vps35, active compounds read low 1.02 | locus YJL164C, strain tpk1, active compounds read low 1.03 | locus YJL166W, strain qcr8, active compounds read low 1.01 | locus YJL168C, strain set2, active compounds read low 1.03 | locus YJL187C, strain SWE1 (second series), active compounds read low 1.02 | locus YJL187C, strain SWE1, active compounds read low 1.01 | locus YJR043C, strain POL32, active compounds read low 1.02 | locus YJR066W, strain TOR1, active compounds read low 0.943
